Screening results from PubChem.
GLS inhibitor: qHTS for Inhibitors of Glutaminase (GLS); hit rate 0.21% among 410,000; AID 624170, 2012; GLS enzymatic activity, qHTS titration; Potency, µM (highest dose often 45.5 µM), actives largely listed as inhibitors; Glutaminase kidney isoform, mitochondrial (Homo sapiens), O94925
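hKGA; 45 mM KH2PO4 pH 8.2 + 0.02% Tween-20; cpd via pin tool; 1 mM Gln soln; GluOx/HRP/Amplex Red; RT 30 min; fluor. t0 & final.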
GCN5L2 inh: qHTS Assay for Inhibitors of GCN5L2 | Histone acetyltransferase KAT2A (Homo sapiens), Q92830 | GCN5L2 HAT assay, ThioGlo1 CoA-SH fluorescence | AID 504327, 2011 | Potency, µM (highest dose often 58.9 µM), hits mostly inhibitors | hit rate 0.21% among 390,000
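Compounds, pin-transferred from DMSO stocks, meet 20nM GCN5L2 for 15 min before the reaction begins with H3(1-25) peptide (75uM) and acetyl-CoA (70uM). Thiol-reactive ThioGlo1 reports CoA release over 20 min at room temperature.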
PKM2 activator: qHTS Assay for Activators of Human Muscle isoform 2 Pyruvate Kinase; Pyruvate kinase PKM (Homo sapiens), P14618; purified PKM2, Kinase-Glo ATP luminescence, activation; response scale: 0% is enzyme alone, no compound; Potency, µM (top dose mostly 57.5 µM), hits mostly activators; hit rate 0.34% among 260,000; AID 1631, 2009; also: nearly all actives have a fitted effect of over 55% in size
Target sequence (P14618 whole entry, looked up, canonical isoform): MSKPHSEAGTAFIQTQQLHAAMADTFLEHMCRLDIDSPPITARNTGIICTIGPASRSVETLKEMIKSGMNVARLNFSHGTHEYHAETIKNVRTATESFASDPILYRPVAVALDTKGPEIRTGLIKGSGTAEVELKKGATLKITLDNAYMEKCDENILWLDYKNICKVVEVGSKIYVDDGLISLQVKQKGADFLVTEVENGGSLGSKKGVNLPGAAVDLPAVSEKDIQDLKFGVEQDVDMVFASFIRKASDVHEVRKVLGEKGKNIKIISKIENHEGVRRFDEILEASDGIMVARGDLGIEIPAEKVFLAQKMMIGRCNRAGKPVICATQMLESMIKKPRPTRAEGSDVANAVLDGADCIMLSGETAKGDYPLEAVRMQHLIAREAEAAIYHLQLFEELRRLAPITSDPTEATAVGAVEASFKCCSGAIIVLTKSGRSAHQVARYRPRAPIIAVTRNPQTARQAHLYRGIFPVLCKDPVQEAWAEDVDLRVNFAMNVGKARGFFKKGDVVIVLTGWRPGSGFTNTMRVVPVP
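Kinase-Glo luminescence reports ATP generated from ADP (0.1 mM) and PEP (0.5 mM) by purified hPK-M2 after 1 h at room temperature, pH 7.2 imidazole buffer; intermediate enzyme activity allows detecting inhibitors and activators.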
Mito fusion yeast: qHTS Assay for Small Molecule Inhibitors of Mitochondrial Division or Activators of Mitochondrial Fusion | hit rate 0.23% among 320,000 | Potency, µM (doses to about 46.1 µM), most hits filed as activators | S. cerevisiae fusion-defective mutant growth rescue, CellTiterGlo 48 h | AID 485298, 2010; also: nearly all actives have a fitted effect of over 45% in size
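Yeast fusion mutant, YPEG (non-fermentable carbon), compound, 48 h at 37C non-permissive; CellTiterGlo added, 10 min RT, luminescence read. Rescued growth = division inhibition.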
PLK1 PBD block: qHTS for Inhibitors of PLK1-PDB (polo-like kinase 1 - polo-box domain): Primary Screen; Serine/threonine-protein kinase PLK1 (Homo sapiens), P53350; Plk1 PBD binding of FITC phosphopeptide, fluorescence polarization; Potency, µM, most hits filed as inhibitors; hit rate 2.8% among 360,000; also: series mostly up to about 57 µM; nearly all actives have a fitted effect of over 65% in size
VDR inhibitor: Inhibitors of the vitamin D receptor (VDR): qHTS. Potency, µM, most hits filed as inhibitors. hit rate 0.93% among 400,000. VDR-SRC2-3 peptide fluorescence polarization, 2 h. Vitamin D3 receptor (Homo sapiens), P11473
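FP read-out; VDR + SRC2-3 coactivator peptide; 23 nl compound by pintool; 2 h RT incubation; reagents held at 4 deg C, protected from light.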
Numbers stand for hits; n = inactive; u = inconclusive; x = no result given; [ ] = dose if it differs, or a comment. A selection: hits, their analogues and other compounds. The true share with any hit is near 3.4%. Calls follow the shape of the dose curve; as a rule, active = well fitted curve in the direction sought with a large enough effect; inconclusive = small, poorly fitted or top-dose-only effect, or another doubt; inactive = no such curve, though single readings can be large; an effect the other way counts as inactive or inconclusive.

SMILES	GLS inhibitor	GCN5L2 inh	PKM2 activator	Mito fusion yeast	PLK1 PBD block	VDR inhibitor
Cc1cccc(NC(=O)c2c(NC(=O)c3ccccc3)sc3c2CCC3)c1	n	n	x	x	x	n
O=[N+]([O-])c1cnc(Sc2ccncn2)s1	n	n	n	n	0.67µM	22µM
Cn1cc(Br)c(C(=O)NC(=S)N2CCN(c3ccccn3)CC2)n1	n	n	n	x	n	n
CN1CCc2c1nc1ccccc1c2N=C1CCCN1Cc1ccccc1	n	n	n	n	21µM	n
CCC1(C)Cc2c(C#N)c(SC)nc(N3CCOCC3)c2CO1 (stereo not given)	n	x	x	x	n	n
CC(C)(C)c1ccc(S(=O)(=O)N2CCC(Oc3ccc(-n4cnnn4)cc3)CC2)cc1	n	n	x	x	x	n
COc1ccc(-n2ccc(=O)c3c2CCCC3=O)cc1	n	n	28.2µM	n	n	n
COc1ccccc1C(=O)NCCC(=O)NC1CCC(C)CC1 (stereo not given)	n	n	x	n	n	n
O=C(NN1CCOCC1)c1ccccc1F	n	n	n	n	n	n
CC[C@H](C)[C@H](N)C(=O)N[C@@H](CC(N)=O)C(=O)N1CCC[C@H]1C(=O)N[C@H](C(=O)N[C@@H](Cc1ccc(O)cc1)C(=O)N[C@@H](CCCN=C(N)N)C(=O)N[C@@H](CC(C)C)C(=O)N[C@@H](CCCN=C(N)N)C(=O)N[C@@H](Cc1ccc(O)cc1)C(N)=O)[C@@H](C)CC	x	n	x	x	x	n
Cc1ccc(S(=O)(=O)N2C[C@H]3C(=O)C[C@@H](c4ccccc4)N(S(C)(=O)=O)[C@H]3C[C@H]2c2ccccc2)cc1	n	x	x	x	n	x
O=C(CN1C(=O)/C(=C\c2cccc(Br)c2)Oc2ccccc21)NCCCN1CCOCC1	n	n	x	n	27µM	n
COc1ccc(-c2nn3c(C4CCCCC4)nnc3s2)cc1OC	n	n	n	u	21.2µM	u
CCc1ccc(NC(=O)CSc2nc(N)c(NC(=O)c3ccc(F)c(F)c3)c(=O)[nH]2)cc1	n	n	n	n	n	n
CC(C)(C)c1ccc(-n2nc(C(N)=O)c(O)cc2=O)cc1	u	n	n	n	4.7µM	u
OC(COCC1COc2ccccc2O1)CN1CCCCC1 (stereo not given)	n	n	n	n	30µM	n
COc1cccc(/C=C2/C(=O)NN(c3ccc(F)cc3)C2=O)c1	n	n	x	n	5.32µM	44.7µM
CC(=O)Nc1ccc(SC(C)C(=O)NC(N)=O)cc1 (stereo not given)	n	n	n	n	24µM	n
O=C(/C=C/c1ccccc1)c1ccc(O[C@H]2OC(CO)C(O)C(O)C2O)cc1O (stereo not given in full)	x	n	x	x	x	16µM
C[N+]1(C)CCN(C[C@@](O)(c2ccccc2)C2CCCCC2)CC1	n	x	x	x	x	x
CCOC(=O)C1CCCN(c2cc(NCCCO)c([N+](=O)[O-])c3nonc23)C1 (stereo not given)	x	n	n	n	x	x
COC(=O)c1cccc(OCCCN2CCC(C(O)(c3ccccc3)c3ccccc3)CC2)c1	n	x	x	x	n	x
N=C1/C(=C\c2coc3ccccc3c2=O)C(=O)N=C2SC(c3ccncc3)=NN12	u	u	n	n	n	28.2µM
O=c1oc2cc(O)ccc2cc1-c1nc2ccccc2o1	n	x	x	x	10.6µM	x
CCOC(=O)CSc1nc(C)c(CC)c(C)c1C(N)=O	n	n	n	n	n	n
SMILES	GLS inhibitor	GCN5L2 inh	PKM2 activator	Mito fusion yeast	PLK1 PBD block	VDR inhibitor
CC(C)NC(=O)c1nn(C)c2c1CS(=O)(=O)c1ccccc1-2	n	n	x	x	x	n
COc1ccc(NS(=O)(=O)c2cc3[nH]c(=O)c(=O)[nH]c3cc2C)cc1OC	n	n	x	x	x	n
COc1cc(/C=C2/C(=O)NN(c3cccc(Cl)c3)C2=O)cc(OC)c1O	n	n	n	n	n	79.4µM
Cn1cccc1Cc1nnc(SCC(=O)Nc2cccc(Cl)c2)n1-c1ccc(F)cc1	n	n	n	n	27µM	n
Nc1nc(SCC(=O)O)c2[nH]cnc2n1	x	x	x	x	x	n
Cc1ccc(C(=O)CC(C(=O)O)c2cn(CCC#N)c3ccccc23)cc1 (stereo not given)	n	n	n	n	27µM	n
CC(Oc1ccc(O)cc1)(P(=O)(O)O)P(=O)(O)O	x	n	x	x	x	n
